84 compounds from article PMC4336329 (PLoS ONE, 2015) can be followed below.

Among all 310,000 compounds or so, about 14,000 (4.5%) showed an effect of 50% or more. The effect is printed as a negative number. The entries come from a sample that favours strong results as a whole.
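Also: peak tail current of the secondary pulse compared with the same well before compound.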

For this experiment, the target named is human ether-à-go-go-related gene (hERG) potassium channel (human, UniProt Q12809). Description: primary screen, population patch clamp on CHO cells stably expressing hERG; higher = less effect of the substance.
Chain of human ether-à-go-go-related gene (hERG) potassium channel (Q12809 whole entry, looked up): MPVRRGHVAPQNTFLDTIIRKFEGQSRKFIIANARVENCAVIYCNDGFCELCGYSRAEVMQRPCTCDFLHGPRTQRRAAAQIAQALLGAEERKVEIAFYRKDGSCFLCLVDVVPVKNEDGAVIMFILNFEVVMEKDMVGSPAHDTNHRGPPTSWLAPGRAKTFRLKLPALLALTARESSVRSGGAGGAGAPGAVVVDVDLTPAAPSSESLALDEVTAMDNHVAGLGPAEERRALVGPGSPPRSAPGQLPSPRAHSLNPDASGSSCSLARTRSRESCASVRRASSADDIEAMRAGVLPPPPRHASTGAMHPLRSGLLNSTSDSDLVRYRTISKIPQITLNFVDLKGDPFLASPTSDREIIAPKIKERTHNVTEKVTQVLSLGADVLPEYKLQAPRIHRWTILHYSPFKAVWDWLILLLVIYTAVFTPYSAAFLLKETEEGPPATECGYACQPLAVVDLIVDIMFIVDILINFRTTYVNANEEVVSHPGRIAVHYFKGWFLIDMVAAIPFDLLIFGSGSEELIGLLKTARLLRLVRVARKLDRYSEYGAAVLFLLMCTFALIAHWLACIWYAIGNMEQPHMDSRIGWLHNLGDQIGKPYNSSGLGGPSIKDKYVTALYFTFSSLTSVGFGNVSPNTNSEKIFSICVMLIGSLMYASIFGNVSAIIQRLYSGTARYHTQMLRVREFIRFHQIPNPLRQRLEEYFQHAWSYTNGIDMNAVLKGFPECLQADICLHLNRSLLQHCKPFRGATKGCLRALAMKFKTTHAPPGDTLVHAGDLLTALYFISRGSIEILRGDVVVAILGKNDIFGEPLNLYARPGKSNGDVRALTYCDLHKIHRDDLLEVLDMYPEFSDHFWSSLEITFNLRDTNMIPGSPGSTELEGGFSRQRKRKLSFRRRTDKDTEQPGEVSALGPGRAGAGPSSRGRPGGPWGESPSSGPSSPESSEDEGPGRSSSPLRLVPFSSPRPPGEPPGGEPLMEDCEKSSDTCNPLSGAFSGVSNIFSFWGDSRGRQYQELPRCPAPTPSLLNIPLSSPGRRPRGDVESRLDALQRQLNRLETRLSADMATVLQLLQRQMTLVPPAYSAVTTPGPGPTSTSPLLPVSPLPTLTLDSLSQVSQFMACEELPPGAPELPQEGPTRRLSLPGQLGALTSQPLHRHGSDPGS
As for `C/C(=C\C(=S)Nc1ccccc1)Nc1ccccc1`, the “hERG current change (%, negative = inhibition) at 10uM” value is 22.4%.
In the case of `CN(C)C(=O)/C(=C\c1ccc(-c2cccc([N+](=O)[O-])c2)o1)NC(=O)c1ccccc1` it was -47.9%.
Next, `Cc1cccc(N2N=C(C(=O)O)CCC2=O)c1`: 10.2%; `COc1ccc2c(c1)C(NC(C)=O)C(=O)N2C` (stereo not drawn): -5.38%.
In the case of `Cc1ccc(NC(=O)CS(=O)(=O)c2c[nH]c3ccccc23)c(C)c1` it was 11.9%.
In the case of `Cc1ccc(C)c2c(SC(C)C(=O)NCc3ccco3)nc(-c3ccccc3)nc12` (stereo not drawn), the “hERG current change (%, negative = inhibition) at 10uM” value is -64.7%.
With `COc1cccc(S(=O)(=O)N2CCN(Cc3ccc4c(c3)OCO4)CC2)c1`, the “hERG current change (%, negative = inhibition) at 10uM” value was found to be -24.4%.
Consider `O=C(Nc1ccccc1)c1ccc2c(c1)OCCCO2`, for which the “hERG current change (%, negative = inhibition) at 10uM” value is listed as -10.7%.
Consider `COc1ccc(CN2CCCC(CO)(Cc3ccc(F)cc3)C2)cc1C` (stereo not drawn), for which the “hERG current change (%, negative = inhibition) at 10uM” value is -47.7%.
For `CCOC(=O)C1CCN(C(=O)CCc2c(C)nc3c(-c4ccc(F)cc4)c(C)nn3c2C)CC1`, the “hERG current change (%, negative = inhibition) at 10uM” value was -71.1%.
In the case of `O=C(N/N=C\c1ccc(-c2ccc([N+](=O)[O-])cc2)o1)C1COc2ccccc2O1` (stereo not drawn) it was -7.36%.
In the case of `CCOC(=O)c1c(CN(CC)CC)oc2cc(Br)c(O)cc12` it was -79.8%; in that of `Cc1c(NC(=O)C(C)N2CC(C)OC(C)C2)c(=O)n(-c2ccccc2)n1C` (stereo not drawn), 9.21%; in that of `CCc1c(C)nc(N)nc1N1N=C1SC(C(C)=O)C(C)=O`, 27.8%.
For the compound `CN(c1ccc(C(=O)NCCSCc2c(F)cccc2Cl)cc1)S(C)(=O)=O`, the “hERG current change (%, negative = inhibition) at 10uM” value came to 1.6%.
In the case of `O=C(CCN1C(=O)c2ccccc2C1=O)NCCCn1ccnc1` it was 11.3%; in that of `CNC(=O)c1c(NC(=O)CCS(=O)(=O)c2ccccc2)sc(C)c1C`, 0.0126%; in that of `O=[N+]([O-])c1cc(N=Nc2ccc3ccccc3c2)ccc1O`, 12.8%.
Next, `CCOc1cc(/C=N/NC(N)=O)cc(Br)c1OCC(=O)Nc1ccccc1C`: -65.7%.
Regarding `Cc1ccc(C2NC(=S)NC3=C2N2CCC3CC2)cc1` (stereo not drawn), the “hERG current change (%, negative = inhibition) at 10uM” value is recorded as 1.2%.
Consider `O=C(CCN1C(=O)/C(=C/c2ccccc2F)SC1=S)NCCCn1ccnc1`, for which the “hERG current change (%, negative = inhibition) at 10uM” value is given as -38.1%.
Next, `O=C(CSc1cccc[n+]1[O-])Nc1cccc(S(=O)(=O)NC2=NCCCCC2)c1`: 54.8%.
Next, `CCn1c(SCc2ccc(F)cc2)nnc1C1CCN(S(=O)(=O)c2ccc(OC)cc2)CC1`: -64.3%; `O=c1cc(N2CCOCC2)c2ccccc2o1`: -13.9%.
In the case of `O=C(CN1CCN(c2ncccn2)CC1)NCc1ccc2c(c1)OCO2` it was 20.4%; in that of `Cc1ccc(C(=O)N2CCN(c3ncccn3)CC2)cc1`, 12.6%.
`O=C(O)CCc1ccc(S(=O)(=O)N2CCOCC2)cc1`: the “hERG current change (%, negative = inhibition) at 10uM” value is listed as 9.65%.
Regarding `COCc1c(C(=O)N2CCN(Cc3ccc(C#N)cc3)CC2)oc2ccccc12`, the “hERG current change (%, negative = inhibition) at 10uM” value was -70.2%.
Turning to `Cc1ccc2[nH]c(=O)c(C(c3nnnn3CCc3ccccc3)N3CCOCC3)cc2c1` (stereo not drawn), the “hERG current change (%, negative = inhibition) at 10uM” value is -10.5%.
For the compound `c1coc(Cn2c(SCc3nc4ccccc4[nH]3)nnc2-c2cnccn2)c1`, the “hERG current change (%, negative = inhibition) at 10uM” value is on record as -56.3%.
Consider `CCc1ccccc1NC(=O)COc1ccc2c(c1)OCO2`, for which the “hERG current change (%, negative = inhibition) at 10uM” value is recorded as -4.6%.
Next, `O=C(C1=C[C@H](C2CC2)C[C@H](OCc2ccc(CO)cc2)O1)N1CCN(Cc2ccccc2)CC1`: -62.7%; `CC(Oc1ccc(Br)cc1)C(=O)N(C)CC(=O)Nc1ccc(N2CCOCC2)cc1` (stereo not drawn): 2.99%; `Cc1nonc1OC(C)CNCCNc1ccc([N+](=O)[O-])cc1.Cl` (stereo not drawn): -55.2%.
In the case of `COc1ccc(-n2cc(CNCCc3cnc[nH]3)c(-c3cccc(F)c3)n2)cc1` it was -28.9%.
As for `CCOc1ccc(-n2c(SCC)nc3c(c2=O)SCC3)cc1`, the “hERG current change (%, negative = inhibition) at 10uM” value was found to be 15%.
In the case of `Cc1ccc(-n2c(-c3ccccc3)n[nH]c2=S)cc1` it was 15.6%; in that of `Cc1ccc(C(=O)Nc2c(C)cc(-c3ccc(Cl)cc3)oc2=O)cc1`, -6.18%; in that of `Cc1sc(-c2ccncc2)nc1OC(=O)c1cc(Cl)cc(Cl)c1`, 10.2%.
`CC1CCCCN1Cc1ccc(N)cc1` (stereo not drawn): the “hERG current change (%, negative = inhibition) at 10uM” value is 12.7%.
In the case of `Cn1c(NC(=O)C2c3ccccc3Oc3ccccc32)cc(=O)n(C)c1=O` it was -3.72%; in that of `COc1ccc(C(=O)C(Sc2nnc(C)c(=O)[nH]2)c2ccc(OC)cc2)cc1` (stereo not drawn), -12.3%; in that of `CC1CCN(c2ccc3nnc(CCC(=O)Nc4ccc(F)cc4)n3n2)CC1`, -39.6%.
Next, `COc1ccccc1NC(=O)c1cnc2c(-c3ccccc3)c(C)nn2c1C`: 3.15%; `Cc1cc(C)nc(/N=C(\N)Nc2cc([N+](=O)[O-])ccc2C)n1`: -49%.
Next, `CCc1c(C)nc2ncnn2c1Nc1ccccc1C`: -34.1%; `COc1ccc(NC(=O)CSc2nnc(-c3ccccc3)n2N)cc1`: -4.04%.
In the case of `CCCn1c(=O)c2c(nc3n2CCCN3Cc2ccccc2)n(C)c1=O`, the “hERG current change (%, negative = inhibition) at 10uM” value is reported as -34.3%.
For the compound `Cc1cccc(C)c1OCC(O)CNC(C)c1ccccc1.Cl` (stereo not drawn), the “hERG current change (%, negative = inhibition) at 10uM” value is given as -13.7%.
Turning to `Cc1ccc(C)c(N2CCN(c3ncccc3[N+](=O)[O-])CC2)c1`, the “hERG current change (%, negative = inhibition) at 10uM” value is on record as 2.42%.
Next, `CCOC(=O)c1nn(-c2ccccc2)c(=O)cc1SC(C)C`: -19.1%; `c1cc2c3c(cccc3c1)C(N1CCCCC1)=N2`: -66.2%; `COC(=O)c1ccc(C(=O)OC)c(NC(=O)/C=C/C(=O)O)c1`: 5.06%.
Take `CC(=O)OCCn1c(C)[n+](CCOC(C)=O)c2cc(Cl)c(Cl)cc21.[I-]`: the “hERG current change (%, negative = inhibition) at 10uM” value was 14.7%.
In the case of `Nc1nc(CN2CCN(Cc3ccc4c(c3)OCO4)CC2)nc(Nc2ccccc2)n1` it was -75.6%; in that of `CCCCCCCCNC(=O)c1cnccn1`, -7.1%.
Next, `COc1cccc(CC2(CO)CCCN(Cc3cn(C)c4ccccc34)C2)c1` (stereo not drawn): -77.9%; `Cc1[nH]c(C)c2c(=O)[nH]ncc12`: 16.6%.
In the case of `O=C(Nc1cccc(Cl)c1)N1CCOCC1` it was 20%.
Consider `CC(=O)Nc1ccc(N/C=C/C(=O)c2ccco2)cc1`, for which the “hERG current change (%, negative = inhibition) at 10uM” value was found to be 1.94%.
On to `Cc1cc2nc(/N=C(\N)NC(=O)N3c4ccccc4Sc4ccccc43)nc(C)c2cc1C`, for which the “hERG current change (%, negative = inhibition) at 10uM” value is -38.9%.
Take `CCc1ccccc1NC(=O)CSc1n[nH]c(C)c1[N+](=O)[O-]`: the “hERG current change (%, negative = inhibition) at 10uM” value is -8.12%.
In the case of `COc1ccc(CCNC(=O)C2CCN(S(=O)(=O)N3CCC4(CC3)OCCO4)CC2)cc1OC` it was 1.93%; in that of `Cc1ccc2nc(N(CCCN(C)C)C(=O)CN3C(=O)c4ccccc4C3=O)sc2c1.Cl`, -47.5%.
Next, `O=C(OCC(=O)N1CCN(C(=O)c2ccco2)CC1)c1ccccc1O`: -18.2%; `COc1ccc(OC)c2c1C(=O)C(Cl)=C(Cl)C2=O`: 13.4%.
In the case of `COc1cc(C(=O)NCCC(c2ccccc2)c2ccccc2)cc(OC)c1OC` it was 0.15%; in that of `COc1ccc(CCn2c(=N)c(C(=O)N3CCN(C)CC3)cc3c(=O)n4ccccc4nc32)cc1`, -76.2%; in that of `COc1ccc(OC)c(S(=O)(=O)N(C)CC(=O)N2CCN(c3ccccc3F)CC2)c1`, -6.63%.
Consider `O=C(O)C1CCCCC1C(=O)N1CCN(S(=O)(=O)c2ccc(F)cc2)CC1` (stereo not drawn), for which the “hERG current change (%, negative = inhibition) at 10uM” value is on record as 8.47%.
In the case of `O=C(CN1CCN(c2ccc(C(F)(F)F)cn2)CC1)NCc1ccc2c(c1)OCO2` it was -65.3%.
With `CCOc1ccccc1N1CCN(C(=O)c2cn(CC3CCCCC3)nn2)CC1`, the “hERG current change (%, negative = inhibition) at 10uM” value is given as -9.95%.
As for `Nc1cc(=O)nc(SCC(=O)Nc2cccc3ccccc23)n1CCc1ccccc1`, the “hERG current change (%, negative = inhibition) at 10uM” value amounted to -7.07%.
For the compound `Clc1ccc(-c2c[n+]3c(n2-c2ccccc2)SCC3)cc1.[Cl-]`, the “hERG current change (%, negative = inhibition) at 10uM” value is reported as -62.7%.
In the case of `Cc1cccc(-n2c(SCC(N)=O)nnc2-c2ccco2)c1` it was -1.07%; in that of `Cc1cccc(C(=O)N2CCN(c3ncnc4c3cnn4-c3ccccc3)CC2)c1`, -19.4%.
Turning to `O=C(CSc1nc(O)c(C2CCCCC2)c(=O)[nH]1)Nc1ccc(F)cc1`, the “hERG current change (%, negative = inhibition) at 10uM” value was 22.4%.
For the compound `CCCCOc1cccc(C(=O)Nc2ccc(NC(=O)c3ccco3)cc2)c1`, the “hERG current change (%, negative = inhibition) at 10uM” value is on record as 8.63%.
As to `CN1CCN(C(=O)C2CCC(=O)N(CCc3cccc(F)c3)C2)CC1` (stereo not drawn), the “hERG current change (%, negative = inhibition) at 10uM” value is recorded as 12.3%.
Next, `O=C(O)c1ccc(-n2ccnc2)c([N+](=O)[O-])c1`: 32.1%.
Next, `Cc1c(CCOC(=O)c2cc([N+](=O)[O-])cc([N+](=O)[O-])c2)sc[n+]1CC(=O)c1ccc(Br)cc1.[Br-]`: -40.7%; `COc1ccc(OC)c(C2Nc3ccccc3NC3=C2C(=O)CC(C)(C)C3)c1` (stereo not drawn): 15.4%; `CC1=C(C(N)=O)C(c2ccccc2)n2nc(-c3ccncc3)nc2N1` (stereo not drawn): 11.2%.
On to `COc1ccc(C(=O)C2CCCN(Cc3ccccn3)C2)c(OC)c1` (stereo not drawn), for which the “hERG current change (%, negative = inhibition) at 10uM” value is -55.7%.
